In assay [1] the target is ATP-dependent translocase ABCB1 (Homo sapiens) (UniProt P08183). As to the kind of experiment: P-glycoprotein substrate transport blockade – cell-based (AID 377). Particulars: MDR1-expressing cells, fluorescent substrate accumulation slope; stronger effect = higher value; concentration not given here.
Assay [2] in a line: compounds altering viability of human ES cells (AID 493140; call rule not given here;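 further: cells exposed to compounds for four days before counting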). Particulars: human embryonic stem cell survival screen; stronger effect = higher value.
A short description of assay [3]: P. berghei load reduction in hepatocytes – cell-based, HepG2, luciferase luminescence, HepG2 viability, primary screen (AID 624349; in the data active means parasite load remaining mostly below about 12%, no sharp cut-off; inactive means mostly above about 10%;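 further: 100% = mean of DMSO negative control wells on the same plate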). To be noted: P. berghei liver stage in HepG2, luciferase luminescence, concentration not given here; parasite load remaining: stronger effect = lower value; viability: measured here: HepG2 viability without parasites.

This note sets out measurements from PubChem BioAssay.

Inconclusive results are not listed. Activity calls are given as the source filed them. Unless noted, no stated cut-off is given here; in the data, active means fluorescence slope change above about 50%; inconclusive means mostly about 31% to 49%; inactive means weaker than that.

Chain of ATP-dependent translocase ABCB1 (Homo sapiens) (P08183 whole entry, looked up): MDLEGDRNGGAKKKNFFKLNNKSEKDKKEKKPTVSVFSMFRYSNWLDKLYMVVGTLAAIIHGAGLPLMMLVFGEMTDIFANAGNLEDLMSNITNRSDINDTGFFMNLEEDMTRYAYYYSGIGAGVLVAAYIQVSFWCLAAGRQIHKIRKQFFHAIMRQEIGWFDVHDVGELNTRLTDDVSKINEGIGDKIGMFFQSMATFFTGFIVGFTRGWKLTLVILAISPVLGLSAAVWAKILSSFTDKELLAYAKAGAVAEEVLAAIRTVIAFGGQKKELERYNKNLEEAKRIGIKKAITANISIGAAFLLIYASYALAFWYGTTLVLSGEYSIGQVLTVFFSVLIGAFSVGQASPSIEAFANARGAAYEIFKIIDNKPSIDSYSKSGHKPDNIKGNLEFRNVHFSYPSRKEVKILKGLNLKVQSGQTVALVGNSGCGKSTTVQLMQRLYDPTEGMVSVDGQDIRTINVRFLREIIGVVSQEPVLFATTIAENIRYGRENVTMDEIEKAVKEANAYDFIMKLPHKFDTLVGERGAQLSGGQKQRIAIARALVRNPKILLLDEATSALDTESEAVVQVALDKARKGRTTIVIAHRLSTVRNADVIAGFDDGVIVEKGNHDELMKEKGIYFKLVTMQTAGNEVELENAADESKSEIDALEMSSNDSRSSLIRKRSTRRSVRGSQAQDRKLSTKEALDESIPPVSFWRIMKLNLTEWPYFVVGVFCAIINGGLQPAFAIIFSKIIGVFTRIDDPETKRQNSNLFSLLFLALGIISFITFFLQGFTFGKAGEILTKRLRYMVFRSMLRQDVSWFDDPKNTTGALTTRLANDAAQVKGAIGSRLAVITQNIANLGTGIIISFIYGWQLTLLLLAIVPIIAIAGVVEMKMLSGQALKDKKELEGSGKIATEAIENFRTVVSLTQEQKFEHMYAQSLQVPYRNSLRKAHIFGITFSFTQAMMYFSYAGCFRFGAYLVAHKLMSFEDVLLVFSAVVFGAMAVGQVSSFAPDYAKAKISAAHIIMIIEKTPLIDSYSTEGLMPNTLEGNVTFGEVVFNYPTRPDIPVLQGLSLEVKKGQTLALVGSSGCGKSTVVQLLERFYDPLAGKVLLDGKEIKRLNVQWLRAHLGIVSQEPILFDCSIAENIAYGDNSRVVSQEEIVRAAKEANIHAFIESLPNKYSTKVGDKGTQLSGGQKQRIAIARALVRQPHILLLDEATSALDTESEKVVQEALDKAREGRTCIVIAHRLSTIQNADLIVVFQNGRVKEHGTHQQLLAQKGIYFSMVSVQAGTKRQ

As to `CCC(=O)OC1C(C)OC(OC2C(C)OC(O[C@H]3[C@@H](CC=O)C[C@@H](C)[C@@H](O)/C=C/C=C/C[C@@H](C)OC(=O)C[C@@H](OC(=O)CC)[C@@H]3OC)C(O)C2N(C)C)CC1(C)O` (some centres undefined), the fluorescence slope change in assay [1] was 72% (active). In addition, the survival in assay [2] is 16.6 (inactive). In assay [3], the parasite load remaining was 77.4% (inactive) and the viability is 89%.

Regarding `CCC(C(=O)C(C)C(O)C(C)CCc1ccc(C)c(O)c1C(=O)O)[C@H]1O[C@](CC)([C@H]2CCC(O)(CC)[C@H](C)O2)C[C@@H]1C` (some centres undefined), in assay [1], the fluorescence slope change is 130% (active).

Consider `CC1(C)S[C@@H]2[C@H](NC(=O)C(NC(=O)N3CCNC3=O)c3ccccc3)C(=O)N2[C@H]1C(=O)O` (some centres undefined), for which, in assay [1], the fluorescence slope change is 25.1% (inactive).

As to `CC[C@H]1OC(=O)[C@H](C)[C@@H](OC2CC(C)(OC)C(O)C(C)O2)[C@H](C)[C@@H](OC2OC(C)CC(N(C)C)C2O)[C@@H](C)C[C@](C)(O)[C@@H]2N[C@H](COCCOC)O[C@H]([C@H]2C)[C@]1(C)O` (some centres undefined), the fluorescence slope change in assay [1] was 59.6% (active).

For the compound `CCOc1ccc2ccccc2c1C(=O)NC1C(=O)N2C1SC(C)(C)C2C(=O)O` (centres undefined), in assay [1], the fluorescence slope change was 71.1% (active).

In the case of `NCC1OC(OC2C(N)CC(N)C(O)C2O[C@@H]2O[C@H](CO)[C@H](OC3OC(CN)C(O)C(O)C3N)C2O)C(N)C(O)C1O` (some centres undefined), in assay [1], the fluorescence slope change is 78.1% (active).
